Measurements published in PubChem BioAssay AID1942 (Johns Hopkins Ion Channel Center, 2009).
Out of some 2,400 compounds screened, about 580 (24%) were called active. The list is a sample of the results. Values without a mark were called inactive.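 Rule for the calls: active = activity change at or above the mean plus 3 SD of buffer wells without dofetilide, per plate; inactive = the rest.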

These compounds were tested against Potassium voltage-gated channel subfamily KQT member 2 (Rattus norvegicus) (UniProt O88943) (assay: KCNQ2 potentiation in CHO cells – cell-based, FluxOR thallium flux, counter-screen for hERG block protector project, confirmation (AID 1942;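 note: normalized value minus buffer-control mean plus three SD of buffer wells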)). Conditions: FluxOR thallium flux fluorescence, at 10 µM, active compounds read high.
Chain of Potassium voltage-gated channel subfamily KQT member 2 (Rattus norvegicus) (O88943 whole entry, looked up): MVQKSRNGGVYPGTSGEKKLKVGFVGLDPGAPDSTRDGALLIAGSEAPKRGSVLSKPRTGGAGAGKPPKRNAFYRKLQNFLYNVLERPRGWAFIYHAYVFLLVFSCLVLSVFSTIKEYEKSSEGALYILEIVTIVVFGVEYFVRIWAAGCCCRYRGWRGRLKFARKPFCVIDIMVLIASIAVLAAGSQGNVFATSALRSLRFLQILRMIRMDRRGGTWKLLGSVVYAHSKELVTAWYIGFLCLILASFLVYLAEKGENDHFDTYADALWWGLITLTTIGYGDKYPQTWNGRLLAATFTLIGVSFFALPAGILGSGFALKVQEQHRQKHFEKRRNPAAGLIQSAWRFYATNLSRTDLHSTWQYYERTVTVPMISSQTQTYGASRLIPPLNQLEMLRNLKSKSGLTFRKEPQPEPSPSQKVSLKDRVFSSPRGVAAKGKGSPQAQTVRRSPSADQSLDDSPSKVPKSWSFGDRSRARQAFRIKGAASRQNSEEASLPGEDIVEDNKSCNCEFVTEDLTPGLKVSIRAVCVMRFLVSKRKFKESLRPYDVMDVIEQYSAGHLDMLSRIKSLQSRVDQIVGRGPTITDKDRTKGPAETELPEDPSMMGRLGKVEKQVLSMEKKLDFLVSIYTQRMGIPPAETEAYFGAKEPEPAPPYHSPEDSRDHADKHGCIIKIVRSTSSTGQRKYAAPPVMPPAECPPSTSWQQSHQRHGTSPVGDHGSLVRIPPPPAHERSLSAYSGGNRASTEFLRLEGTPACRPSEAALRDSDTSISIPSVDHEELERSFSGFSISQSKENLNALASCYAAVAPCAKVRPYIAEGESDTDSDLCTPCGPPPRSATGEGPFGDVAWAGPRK
`COc1ccc(-c2cc(C(=O)N3CCCC3)no2)cc1` showed an activity change, less the hit threshold of -9%. For `COc1ccccc1C(=O)NNC(=O)C(=O)NC(C)(C)C`, the activity change, less the hit threshold was 16.8% (active). `CCC1(C)Cc2c(sc3nc(SC)[nH]c(=S)c23)CO1` (stereo unspecified) was tested, and the activity change, less the hit threshold was 101% (active). Work on `C=CCc1cc(Cl)ccc1OCCOCCN(C)C` yielded an activity change, less the hit threshold of -18.7%. `CC1CCCN(C(=O)COC(=O)c2cc(-c3cccs3)nn2-c2ccccc2)C1` (stereo unspecified) gave an activity change, less the hit threshold of -25.5%. `COc1ccc(C(=O)Nc2ccccc2C(=O)O)cc1Cl` gave an activity change, less the hit threshold of -8.6%. `O=C(COc1ccc(Br)cc1Cl)NC(=S)N1CCc2ccccc21` gave an activity change, less the hit threshold of -14.2%. `COC(=O)c1sccc1NS(=O)(=O)c1ccc(F)cc1F` was tested, and the activity change, less the hit threshold was -1.9%. In the case of `Cc1ccccc1NC(=O)CSc1ccsc1[N+](=O)[O-]`, the activity change, less the hit threshold is reported as -24.3%. `CN1CCN(S(=O)(=O)c2cccc(S(=O)(=O)c3ccc(Cl)cc3)c2)CC1` showed an activity change, less the hit threshold of -17.8%. Work on `CC(C)Oc1cccc(C(=O)NC(=S)N2CCN(c3ccc(C(F)(F)F)cc3[N+](=O)[O-])CC2)c1` yielded an activity change, less the hit threshold of -12.3%. For `CCCCCCc1c(O)nc(SCC(=O)O)[nH]c1=O`, the activity change, less the hit threshold was -23.9%. For `COc1ccc2[nH]c3c(=O)n(CCN4CCOCC4)cnc3c2c1`, the activity change, less the hit threshold was -15.3%. In the case of `CCC(C)NC(=O)c1c(-c2cc(Cl)c(OC)c(Cl)c2)noc1C` (stereo unspecified), the activity change, less the hit threshold is reported as -12.6%. For `CC(O)C(NS(=O)(=O)c1ccc(Cl)cc1)C(=O)OCc1cc([N+](=O)[O-])cc2c1OCOC2` (stereo unspecified), the activity change, less the hit threshold was -18.1%. With `CCOc1ccc(N=Nc2cc(C(C)C)ccc2O)cc1` the activity change, less the hit threshold was -9.1%. `CC1(C)CC(NC(=O)c2ccc(Cl)cc2Cl)CC(C)(C)N1` showed an activity change, less the hit threshold of -23.3%. `COc1ccc(C(=O)O)cc1S(=O)(=O)Nc1cccc(C(F)(F)F)c1` showed an activity change, less the hit threshold of -13.4%. Compound `CCOC(=O)CN1N=C(/C=C/c2ccc(OC)cc2)CCC1=O` has an activity change, less the hit threshold of -17.3%. For `Nc1nc2n(n1)C(=O)CC(c1ccc(Cl)cc1)N2` (stereo unspecified), the activity change, less the hit threshold was -10.5%. In the case of `NC(=O)C1CCN(C(=O)CC(c2ccccc2)c2ccccc2)CC1`, the activity change, less the hit threshold is reported as -24%. With `O=C(Nc1nnc(-c2ccc3c(c2)CCCC3)o1)c1ccc(Cl)cc1Cl` the activity change, less the hit threshold was 30.2% (active). `O=C(N/N=C/c1cccs1)C(=O)Nc1cccc(Cl)c1` showed an activity change, less the hit threshold of -12.5%. In the case of `Cc1[nH]n(-c2ccc(F)cc2)c(=O)c1/C=N/c1sc2c(c1C#N)CCCC2`, the activity change, less the hit threshold is reported as 21.6% (active). For `COc1cc(/C=C2/SC(=S)N(CC(=O)O)C2=O)ccc1OCC(=O)Nc1ccc(C)c(C)c1`, the activity change, less the hit threshold was -18.3%. `COc1ccc(OC)c(NC(=O)C(=S)NC2CCCCC2)c1` showed an activity change, less the hit threshold of -21.2%. Work on `CCCC(=O)n1nc(-c2ccccc2)nc1N` yielded an activity change, less the hit threshold of -17.9%. In the case of `Cc1ccc(-n2c(=S)[nH]c3sc4c(c3c2=O)CCC4)cc1`, the activity change, less the hit threshold is reported as 0.2% (active). In the case of `Cc1ccccc1Cn1nc(C)c(NC(=O)c2ccccc2)c1C`, the activity change, less the hit threshold is reported as 51.6% (active). In the case of `O=C(NC(=S)Nc1ccccc1N1CCCC1)c1cccs1`, the activity change, less the hit threshold is reported as -17.3%. Work on `O=C(CCN1C(=O)/C(=C\C=C\c2ccccc2)SC1=S)Nc1cccc(C(=O)O)c1` yielded an activity change, less the hit threshold of -20.7%. Work on `NC(=O)[C@@H]1CCCN1Cc1nc(Cc2ccccc2Cl)no1` yielded an activity change, less the hit threshold of -17.5%. `Oc1c(N=NC(=S)Nc2ccccc2F)c2ccccc2n1Cc1ccc(Cl)cc1` gave an activity change, less the hit threshold of -13.5%. `CSC1=C(C#N)C(CC(C)C)C2=C(CCCC2=O)N1` (stereo unspecified) was tested, and the activity change, less the hit threshold was -12.3%. In the case of `Nc1nonc1C(=O)N1CCCC1`, the activity change, less the hit threshold is reported as -21%. For `Cn1nnnc1Sc1ncnc2scc(-c3ccc(F)cc3)c12`, the activity change, less the hit threshold was -21.3%. `CCOC(=O)Cc1csc(NC(=S)NC(=O)C(C)(C)C)n1` showed an activity change, less the hit threshold of -1.3%. With `O=c1[nH]c(=O)n(CCc2ccc(F)cc2)c(O)c1C=NCc1ccc2c(c1)OCO2` the activity change, less the hit threshold was -22.5%. `CC1CCN(c2ccc3c(c2)S(=O)(=O)c2ccccc2C3=O)CC1` showed an activity change, less the hit threshold of -25.4%. For `NC(=O)c1nsc(C(=O)N(CC(=O)NCc2ccccc2)c2ccc(F)cc2)c1N`, the activity change, less the hit threshold was -23.6%. In the case of `CCCCn1nnc(NC(=O)Cc2ccc(Cl)cc2)n1`, the activity change, less the hit threshold is reported as -11.7%. `COc1ccccc1NC(=S)NC(=O)c1ccc(-c2ccc(Cl)cc2)o1` was tested, and the activity change, less the hit threshold was -6.4%. `Cc1cc(C)cc(N(C(=O)c2cc3ccccc3oc2=O)C2C=CS(=O)(=O)C2)c1` (stereo unspecified) gave an activity change, less the hit threshold of -12.7%. `COc1cc(Cl)c(C)cc1NC(=O)CSc1sc2c(O)cc(=O)[nH]c2c1C#N` gave an activity change, less the hit threshold of -11.4%. With `O=S(=O)(c1ccc(F)cc1)N1CCN(c2ccc(F)cc2)CC1` the activity change, less the hit threshold was -13.8%. With `CCCOC(=S)NC(=O)c1sc2ccccc2c1Cl` the activity change, less the hit threshold was 10% (active). Work on `CCN(CC(=O)NCc1ccc(Cl)cc1)C(=O)CCOc1ccc(C)cc1` yielded an activity change, less the hit threshold of -24.3%. `Cc1cccc(NC(=O)CN2C(=O)S/C(=C\c3cccn3-c3cccc(C(=O)O)c3)C2=O)c1` was tested, and the activity change, less the hit threshold was -18.5%. In the case of `O=C(COc1ccc(Cl)cc1)N1CCN(Cc2ccc3c(c2)OCO3)CC1`, the activity change, less the hit threshold is reported as -4.9%. For `CCc1nnc(NC(=O)COc2ccc([N+](=O)[O-])cc2)s1`, the activity change, less the hit threshold was -12.5%. For `Nc1cc(=O)[nH]c(SCC(=O)N2CCCCC2)n1`, the activity change, less the hit threshold was -21.9%. `CCOc1ccc(/C=C2/SC(=O)NC2=S)cc1` was tested, and the activity change, less the hit threshold was 83.5% (active). `COc1ccc(Cl)cc1N(C)C(=O)CCNC(=O)Cn1cnc2ccccc2c1=O` was tested, and the activity change, less the hit threshold was -14.6%. With `S=c1nc(C2CCCCC2)n(-c2ccccc2)[nH]1` the activity change, less the hit threshold was 41.2% (active). Compound `CCOc1cccc(/C=N/NC(=O)c2ccc3c(c2)OCCO3)c1O` has an activity change, less the hit threshold of -18.5%. For `Cc1c(Cl)c([N+](=O)[O-])nn1CC(=O)NCC(C)C`, the activity change, less the hit threshold was -16.4%. `CCCCCCCC/C=C\CCCCCCCC(=O)O` gave an activity change, less the hit threshold of -1%. `COC(=O)Cn1c(=NC(=O)c2sc3ccccc3c2Cl)sc2cc(S(N)(=O)=O)ccc21` was tested, and the activity change, less the hit threshold was -18.9%. `Nn1c(SCC(=O)Nc2ccccc2F)nnc1C1CCCCC1` was tested, and the activity change, less the hit threshold was -10.5%. With `O=C(NC(=S)Nc1nc(-c2ccccc2)cs1)c1cncc(Br)c1` the activity change, less the hit threshold was -12.3%. `CCc1ccc(NC(=O)C(=O)NNC(=O)c2cccs2)cc1` was tested, and the activity change, less the hit threshold was 67.5% (active). In the case of `Cc1sc2nc(C(C)C)nc(SCC(=O)NCc3ccco3)c2c1C`, the activity change, less the hit threshold is reported as 10.5% (active). In the case of `Cc1ccc(NC(=O)C(=O)NNC(=O)c2ccccc2C)cc1Cl`, the activity change, less the hit threshold is reported as 90.3% (active). `O=C(NC(=S)Nc1ccccc1N1CCCCC1)c1cccs1` gave an activity change, less the hit threshold of -23.1%. In the case of `CCCCOC(=O)Cn1c2ccc(OC)cc2c2nc3ccccc3nc21`, the activity change, less the hit threshold is reported as -3.3%. In the case of `C=CCN(CC=C)C(=S)NC(=O)c1ccc([N+](=O)[O-])cc1`, the activity change, less the hit threshold is reported as 48.5% (active). In the case of `S=c1[nH]cnc2scc(-c3ccccc3)c12`, the activity change, less the hit threshold is reported as 44.9% (active). `CC1CCCC(NC(=S)NC(=O)c2cncc(Br)c2)C1C` (stereo unspecified) was tested, and the activity change, less the hit threshold was -12%. Work on `CCOc1ccc(NC(=O)CSc2nc3nc(C)cc(C)n3n2)cc1` yielded an activity change, less the hit threshold of -14.8%. Compound `Cc1ccc(S(=O)(=O)N2CCOCC2)cc1NC(=O)CSc1nc2ccccc2c(=O)n1Cc1ccccc1` has an activity change, less the hit threshold of -8.2%. `COc1ccc(NC(=O)c2cn(-c3ccccc3)nc2-c2ccncc2)cc1` gave an activity change, less the hit threshold of -9.7%. For `O=C(NC(=S)N1CCN(Cc2ccc3c(c2)OCO3)CC1)c1ccc(Cl)cc1`, the activity change, less the hit threshold was 36.3% (active). With `CC(C)c1ccc(CNc2nc3nc4c(c(=O)n3[nH]2)CCC4)cc1` the activity change, less the hit threshold was 0.8% (active). `Cc1cc(C)n(-c2nc3sc4c(c3c(=O)[nH]2)CCCC4)n1` was tested, and the activity change, less the hit threshold was 6.2% (active). In the case of `Cc1ccccc1NC(=O)C(=O)NNC(=O)COc1ccc2ccccc2c1`, the activity change, less the hit threshold is reported as 33.6% (active). `CCC(=O)Nc1nnc(-c2ccccn2)o1` gave an activity change, less the hit threshold of -22.5%. In the case of `Cc1ccc(-n2ncc3c(SCC(=O)NNC(=O)c4ccco4)ncnc32)cc1`, the activity change, less the hit threshold is reported as 4.4% (active). For `CCn1c(O)c(N=NC(=S)NCC2CCCO2)c2ccccc21` (stereo unspecified), the activity change, less the hit threshold was -9.1%. In the case of `O=C(CCNC(=O)C1CCN(S(=O)(=O)c2ccc(F)cc2)CC1)NCc1ccc(Cl)cc1`, the activity change, less the hit threshold is reported as -18.1%. `NC(=O)c1cccnc1Nc1cccc([N+](=O)[O-])c1` showed an activity change, less the hit threshold of -14.1%. For `O=C(CN1C(=O)S/C(=C\c2cc(Cl)c(O)c(Cl)c2)C1=O)Nc1ccccc1`, the activity change, less the hit threshold was -30.2%. For `CC(Oc1ccc(Cl)cc1Cl)C(=O)NC(=S)N1CCc2ccccc21` (stereo unspecified), the activity change, less the hit threshold was 24.1% (active). In the case of `CC(C)Sc1nc2ccccc2n2cnnc12`, the activity change, less the hit threshold is reported as -12.8%. With `CSc1ccc(S(=O)(=O)N2CCC(C(=O)Nc3ccccc3C(F)(F)F)CC2)cc1` the activity change, less the hit threshold was -14.7%. Work on `C/C(=N\NC(=O)c1ccc(NS(=O)(=O)c2cccs2)cc1)c1ccc2c(c1)OCO2` yielded an activity change, less the hit threshold of -25.3%. Work on `Cc1cnc(NC(=O)CN2CCN(c3ccccc3F)CC2)s1` yielded an activity change, less the hit threshold of -16.9%. Compound `COc1cc2c(cc1OC)C(C)N(C(=S)NC(=O)c1ccccc1)CC2` (stereo unspecified) has an activity change, less the hit threshold of -10.9%. For `O=C(CCc1ccc(S(=O)(=O)N2CCCCC2)cc1)c1nnc(-c2ccccc2)o1`, the activity change, less the hit threshold was -13.3%. Work on `CNC(=O)c1cc(C(=O)c2ccc(F)cc2C(F)(F)F)c[nH]1` yielded an activity change, less the hit threshold of -11.8%. `CC(C)CC(=O)Nc1ccc2c3c(cccc13)CC2` was tested, and the activity change, less the hit threshold was 44.7% (active). In the case of `NC(=O)CC1NC(=O)c2ccccc21` (stereo unspecified), the activity change, less the hit threshold is reported as -13.3%. Compound `O=C(O)c1ccccc1NC(=O)C1CCN(S(=O)(=O)c2cccc3nsnc23)CC1` has an activity change, less the hit threshold of -7%. Work on `COc1ccccc1/C=C1\SC(=S)N(NS(=O)(=O)c2ccc(C)cc2)C1=O` yielded an activity change, less the hit threshold of -24.5%. With `COc1cccc(N2CC(C(=O)Nc3nnc(SCC(=O)NCC4CCCO4)s3)CC2=O)c1` (stereo unspecified) the activity change, less the hit threshold was -12.6%. `CCc1ccccc1N(CC(=O)NC(C)c1ccccc1)S(C)(=O)=O` (stereo unspecified) showed an activity change, less the hit threshold of -20.5%. `CCCCCN(C(=O)CCC(=O)OC(C)C(=O)c1ccccc1)c1c(N)n(CCCC)c(=O)[nH]c1=O` (stereo unspecified) was tested, and the activity change, less the hit threshold was -10.3%. With `CCCCOC(=S)NC(=O)c1sc2ccccc2c1Cl` the activity change, less the hit threshold was 71.2% (active). In the case of `CCN(c1ccccc1)S(=O)(=O)c1ccc(NC(=S)NC(=O)c2ccc(Br)o2)cc1`, the activity change, less the hit threshold is reported as 0.3% (active). For `CC(=O)NC1C(Oc2ccccc2C)OC(CO)C(O)C1O` (stereo unspecified), the activity change, less the hit threshold was -8.8%. `C/C(=C\C(=O)c1ccncc1)Nc1ccccc1O` showed an activity change, less the hit threshold of -11.7%. Work on `C/C(CCC12CC3CC(CC(C3)C1)C2)=N\NC(N)=S` yielded an activity change, less the hit threshold of -17.2%.
